Data published in PubChem BioAssay AID1159580 (chemical genetic matrix, 2015).
Values joined by “and” are separate entries in the source; they are usually repeats but may differ in a detail not shown here. Identical values can stand only once. About 2,000 (36%) of roughly 5,500 compounds were called active. Roughly 18% stayed inconclusive and do not appear here. No stated cut-off is given here; in the data, active means normalized growth mostly below about 0.91 (no sharp cut-off); inconclusive means no clear call, values can overlap the other calls; inactive means mostly above about 0.92. The list shows a part of the results.

Assay: chemical genetic growth profiling, strain panel (AID 1159580);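 further: tested at 20 µM; growth read once vehicle control cultures reached saturation at 30 °C; 1 = growth at the plate median or of vehicle wells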
Conditions: growth OD

Measured: normalized growth

O=c1[nH]c2ccccc2n1C1CCN(CCCC(c2ccc(F)cc2)c2ccc(F)cc2)CC1
inactive: S. cerevisiae deletion strains, locus YJR075W, strain HOC1, stronger effect = lower value 0.954 and 0.993 | S. cerevisiae deletion strains, locus YKL009W, strain mrt4, stronger effect = lower value 0.963 | S. cerevisiae deletion strains, locus YKL068W, stronger effect = lower value 0.993 | S. cerevisiae deletion strains, locus YKL085W, strain MDH1 (second series), stronger effect = lower value 0.99 | S. cerevisiae deletion strains, locus YKL085W, strain MDH1, stronger effect = lower value 0.99 | S. cerevisiae deletion strains, locus YKL160W, strain elf1, stronger effect = lower value 0.914 | S. cerevisiae deletion strains, locus YKL190W, strain CNB1, stronger effect = lower value 0.974 | S. cerevisiae deletion strains, locus YKR001C, strain vps1, stronger effect = lower value 0.939 | S. cerevisiae deletion strains, locus YKR026C, strain gcn3, stronger effect = lower value 1.03 | S. cerevisiae deletion strains, locus YKR091W, strain srl3, stronger effect = lower value 1.01 | S. cerevisiae deletion strains, locus YLL026W, stronger effect = lower value 0.988 | S. cerevisiae deletion strains, locus YLL041C, strain sdh2, stronger effect = lower value 1.02 | S. cerevisiae deletion strains, locus YLR027C, strain aat2, stronger effect = lower value 0.927 | S. cerevisiae deletion strains, locus YLR039C, strain RIC1, stronger effect = lower value 1.02 | S. cerevisiae deletion strains, locus YLR058C, strain SHM2, stronger effect = lower value 0.977 | S. cerevisiae deletion strains, locus YLR102C, strain apc9, stronger effect = lower value 0.993 | S. cerevisiae deletion strains, locus YLR113W, strain HOG1, stronger effect = lower value 0.967 | S. cerevisiae deletion strains, locus YLR221C, strain rsa3, stronger effect = lower value 0.932 | S. cerevisiae deletion strains, locus YLR258W, strain gsy2, stronger effect = lower value 0.981 | S. cerevisiae deletion strains, locus YLR262C, strain YPT6 (second series), stronger effect = lower value 1.06 | S. cerevisiae deletion strains, locus YLR262C, strain YPT6, stronger effect = lower value 1.04 | S. cerevisiae deletion strains, locus YLR268W, strain sec22, stronger effect = lower value 0.98 | S. cerevisiae deletion strains, locus YLR330W, strain CHS5, stronger effect = lower value 0.995 | S. cerevisiae deletion strains, locus YLR342W, strain FKS1 (second series), stronger effect = lower value 0.94 | S. cerevisiae deletion strains, locus YLR342W, strain FKS1, stronger effect = lower value 0.936 | S. cerevisiae deletion strains, locus YLR357W, strain rsc2, stronger effect = lower value 0.877 | S. cerevisiae deletion strains, locus YLR370C, strain arc18, stronger effect = lower value 0.962 | S. cerevisiae deletion strains, locus YLR371W, strain rom2, stronger effect = lower value 0.989 | S. cerevisiae deletion strains, locus YLR384C, strain iki3, stronger effect = lower value 1.04 | S. cerevisiae deletion strains, locus YLR418C, strain cdc73, stronger effect = lower value 0.921 | S. cerevisiae deletion strains, locus YML016C, strain PPZ1, stronger effect = lower value 0.992 | S. cerevisiae deletion strains, locus YML032C, strain rad52, stronger effect = lower value 0.972 | S. cerevisiae deletion strains, locus YML120C, strain ndi1, stronger effect = lower value 0.939 | S. cerevisiae deletion strains, locus YML124C, strain tub3, stronger effect = lower value 1 | S. cerevisiae deletion strains, locus YMR078C, strain ctf18, stronger effect = lower value 0.983 | S. cerevisiae deletion strains, locus YMR125W, strain sto1, stronger effect = lower value 0.995 | S. cerevisiae deletion strains, locus YMR129W, stronger effect = lower value 0.966 | S. cerevisiae deletion strains, locus YMR223W, strain ubp8, stronger effect = lower value 0.978 | S. cerevisiae deletion strains, locus YMR231W, strain pep5, stronger effect = lower value 1.02 | S. cerevisiae deletion strains, locus YMR263W, strain SAP30, stronger effect = lower value 0.986 and 0.997 | S. cerevisiae deletion strains, locus YMR307W, strain GAS1, stronger effect = lower value 1.04 and 0.999 | S. cerevisiae deletion strains, locus YNL067W, strain RPL9B, stronger effect = lower value 0.987 | S. cerevisiae deletion strains, locus YNL071W, strain lat1, stronger effect = lower value 1.01 | S. cerevisiae deletion strains, locus YNL128W, strain TEP1, stronger effect = lower value 0.965 | S. cerevisiae deletion strains, locus YNL153C, strain GIM3, stronger effect = lower value 0.974 | S. cerevisiae deletion strains, locus YNL183C, strain NPR1, stronger effect = lower value 0.937 | S. cerevisiae deletion strains, locus YNL197C, strain WHI3, stronger effect = lower value 1.1 | S. cerevisiae deletion strains, locus YNL209W, strain ssb2, stronger effect = lower value 1.02 | S. cerevisiae deletion strains, locus YNL224C, strain SQS1, stronger effect = lower value 1.01 | S. cerevisiae deletion strains, locus YNL233W, strain BNI4, stronger effect = lower value 0.985 | S. cerevisiae deletion strains, locus YNL250W, strain rad50, stronger effect = lower value 0.986 | S. cerevisiae deletion strains, locus YNL271C, strain bni1, stronger effect = lower value 1.01 | S. cerevisiae deletion strains, locus YNL298W, strain CLA4, stronger effect = lower value 1.01 | S. cerevisiae deletion strains, locus YNL307C, strain MCK1, stronger effect = lower value 0.927 | S. cerevisiae deletion strains, locus YNL322C, strain KRE1 (second series), stronger effect = lower value 1.03 | S. cerevisiae deletion strains, locus YNL322C, strain KRE1, stronger effect = lower value 0.99 | S. cerevisiae deletion strains, locus YNR049C, strain mso1, stronger effect = lower value 0.991 | S. cerevisiae deletion strains, locus YNR052C, strain pop2, stronger effect = lower value 0.996 | S. cerevisiae deletion strains, locus YOL006C, strain TOP1, stronger effect = lower value 0.848 | S. cerevisiae deletion strains, locus YOL012C, strain htz1 0.998 | S. cerevisiae deletion strains, locus YOL147C, strain pex11, stronger effect = lower value 1 | S. cerevisiae deletion strains, locus YOR061W, strain CKA2, stronger effect = lower value 0.972 | S. cerevisiae deletion strains, locus YOR069W, strain VPS5, stronger effect = lower value 0.991 | S. cerevisiae deletion strains, locus YOR070C, strain gyp1, stronger effect = lower value 0.963 | S. cerevisiae deletion strains, locus YOR080W, strain dia2, stronger effect = lower value 1 | S. cerevisiae deletion strains, locus YOR083W, strain WHI5 (second series), stronger effect = lower value 0.874 | S. cerevisiae deletion strains, locus YOR106W, strain vam3, stronger effect = lower value 0.92 | S. cerevisiae deletion strains, locus YOR136W, strain idh2, stronger effect = lower value 0.986 | S. cerevisiae deletion strains, locus YOR144C, strain elg1, stronger effect = lower value 1 | S. cerevisiae deletion strains, locus YOR184W, strain ser1, stronger effect = lower value 0.894 | S. cerevisiae deletion strains, locus YOR231W, strain MKK1, stronger effect = lower value 0.984 | S. cerevisiae deletion strains, locus YOR265W, strain rbl2, stronger effect = lower value 0.992 | S. cerevisiae deletion strains, locus YOR316C, strain cot1, stronger effect = lower value 0.995 | S. cerevisiae deletion strains, locus YPL051W, strain arl3, stronger effect = lower value 0.954 | S. cerevisiae deletion strains, locus YPL055C, strain LGE1, stronger effect = lower value 0.924 | S. cerevisiae deletion strains, locus YPL078C, strain atp4, stronger effect = lower value 0.956 | S. cerevisiae deletion strains, locus YPL106C, strain sse1, stronger effect = lower value 1.07 | S. cerevisiae deletion strains, locus YPL240C, strain hsp82, stronger effect = lower value 1.02 | S. cerevisiae deletion strains, locus YPL241C, strain CIN2, stronger effect = lower value 0.986 and 1 | S. cerevisiae deletion strains, locus YPL256C, strain CLN2, stronger effect = lower value 0.965 | S. cerevisiae deletion strains, locus YPR119W, strain clb2, stronger effect = lower value 0.995 | S. cerevisiae deletion strains, locus YPR141C, strain kar3, stronger effect = lower value 0.996 | S. cerevisiae deletion strains, locus YPR163C, strain tif3, stronger effect = lower value 1 | S. cerevisiae deletion strains, locus YPR167C, strain met16, stronger effect = lower value 0.986 | S. cerevisiae deletion strains, strain wtn01, stronger effect = lower value 0.989 | S. cerevisiae strains, strain wild type, stronger effect = lower value 0.993
active: S. cerevisiae deletion strains, locus YLL001W, strain dnm1, stronger effect = lower value 0.893 | S. cerevisiae deletion strains, locus YLR320W, strain mms22, stronger effect = lower value 0.784 | S. cerevisiae deletion strains, locus YMR058W, strain fet3, stronger effect = lower value 0.897 | S. cerevisiae deletion strains, locus YMR205C, strain PFK2, stronger effect = lower value 0.859 | S. cerevisiae deletion strains, locus YNL248C, strain rpa49, stronger effect = lower value 0.878 | S. cerevisiae deletion strains, locus YOR001W, strain rrp6, stronger effect = lower value 0.817 | S. cerevisiae deletion strains, locus YOR083W, strain WHI5, stronger effect = lower value 0.857 | S. cerevisiae deletion strains, locus YOR270C, strain vph1, stronger effect = lower value 0.449 | S. cerevisiae deletion strains, locus YOR290C, strain snf2, stronger effect = lower value 0.638
